Bioassay records from PubChem.
Sampled rows, rich in hits. Any-hit rate of the full collection: about 6%.
VDR inh = blocks the human vitamin D receptor | VDR-SRC2-3 peptide fluorescence polarization, 2 h | Potency, µM, actives largely listed as inhibitors | AID 504847 | P11473 | actives 0.93% (n = 400,000)
Target sequence (P11473 whole entry, looked up): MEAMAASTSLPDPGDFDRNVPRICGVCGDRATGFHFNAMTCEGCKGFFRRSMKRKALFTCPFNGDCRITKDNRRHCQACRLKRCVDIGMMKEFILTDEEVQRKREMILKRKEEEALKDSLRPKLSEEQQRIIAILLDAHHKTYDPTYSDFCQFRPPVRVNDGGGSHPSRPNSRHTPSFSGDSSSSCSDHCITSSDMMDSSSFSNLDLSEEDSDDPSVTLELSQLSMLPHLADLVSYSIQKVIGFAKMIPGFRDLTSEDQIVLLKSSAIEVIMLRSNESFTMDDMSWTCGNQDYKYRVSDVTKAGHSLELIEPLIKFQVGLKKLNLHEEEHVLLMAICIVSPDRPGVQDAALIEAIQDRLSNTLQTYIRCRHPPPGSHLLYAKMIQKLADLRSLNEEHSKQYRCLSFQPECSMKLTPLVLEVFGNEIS
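The screen uses fluorescence polarization to detect compounds that interfere with recruitment of the SRC2-3 coactivator peptide to VDR; plates are read after 2 h at room temperature.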
Tau fibril ThT = blocks human tau fibril formation measured by thioflavin T | recombinant tau K18 P301L, heparin-induced fibrillization, ThT fluorescence | Potency, µM (doses to about 57.4 µM), actives largely listed as inhibitors | P10636 | actives 2.1% (n = 270,000); also: nearly all actives have a fitted effect of over 55% in size
Target sequence (P10636 561-689 P618L limits assumed): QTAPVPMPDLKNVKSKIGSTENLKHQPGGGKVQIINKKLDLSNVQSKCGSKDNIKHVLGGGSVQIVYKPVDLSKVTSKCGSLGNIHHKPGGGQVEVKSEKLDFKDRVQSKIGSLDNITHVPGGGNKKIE
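Heparin-induced (20 uM) aggregation of recombinant human K18 P301L tau, 15 uM unlabeled with 0.24 uM labeled, pH 7 acetate buffer, 6 hr at 37 C with compound. Fibrils quantified by 30 uM ThT fluorescence after 1 hr ambient incubation.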
Tau fluor cs = counter-screen for tau fibril formation inhibitors; tau K18 P301L (four-repeat tau fragment) Alexa594 fluorescence, heparin fibrillization; Potency, µM (doses to about 57.7 µM); actives 0.93% (n = 280,000); AID 1463; also: nearly all actives have a fitted effect of over 55% in size
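Human K18 P301L tau (15 uM unlabeled plus 0.24 uM Alexa 594-labeled, final) in 100 mM sodium acetate pH 7 was mixed with compound and 20 uM heparin and incubated 6 hr at 37 C.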
PLK1 PBD block = blocks phosphopeptide binding to human PLK1 polo-box domain; P53350; Plk1 PBD binding of FITC phosphopeptide, fluorescence polarization; Potency, µM, hits mostly inhibitors; actives 2.8% (n = 360,000); AID 720504; also: series mostly up to about 57 µM; nearly all actives have a fitted effect of over 65% in size
Tau fibril FP = tau fibrillization inhibition (FP). P10636. K18 P301L tau heparin fibrillization, Alexa594 FP, 6 h. Potency, µM (top dose mostly 57.7 µM), most hits filed as inhibitors. actives 0.39% (n = 280,000). AID 1468; also: nearly all actives have a fitted effect of over 55% in size
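Human K18 P301L fragment (15 uM unlabeled plus 0.24 uM Alexa 594-labeled) in 100 mM sodium acetate pH 7 with compound, aggregation induced by 20 uM heparin for 6 hr at 37 C. ThT (30 uM) added for 1 hr, then Alexa 594 FP read.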
Sfp PPTase inh = Sfp phosphopantetheinyl transferase inhibition; Biochemical Sfp PPTase activity, qHTS; Q9F4F7; Potency, µM, actives largely listed as inhibitors; actives 3.5% (n = 310,000);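 also: the enzyme is Sfp with the accession as filed and its product quenches rhodamine fluorescence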
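Fluorescence-quenching assay with 15 nM Sfp, 5 uM rhodamine-CoA and 12.5 uM BHQ-2-labelled ybbR peptide in pH 7.6 Hepes/MgCl2 buffer. Enzyme was pre-incubated with compound for 15 min at room temperature. Rate was taken from the 30-min fluorescence change (525/598 nm).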
Numbers stand for hits; i = inactive; ? = inconclusive; nt = not tested or not shown; [ ] = remark or other dose. Calls follow the shape of the dose curve; as a rule, active = well fitted curve in the direction sought with a large enough effect; inconclusive = small, poorly fitted or top-dose-only effect, or another doubt; inactive = no such curve, though single readings can be large; an effect the other way counts as inactive or inconclusive.

SMILES	VDR inh	Tau fibril ThT	Tau fluor cs	PLK1 PBD block	Tau fibril FP	Sfp PPTase inh
Cc1ccc(S(=O)(=O)N2CCOCC2)cc1NC(=O)COC(=O)CNC(=O)c1ccccc1	i	i	i	i	i	i
FC(F)(F)c1ccccc1Cc1c(-c2ccco2)nc2ccc(Br)cn12	nt	nt	nt	27µM	nt	nt
Cc1ccc2c(c1)C(=O)C(=O)N2CCCOc1ccccc1C	40µM	i	i[2.34 µM]	?	i	i
O=C(NCc1ccc2c(c1)OCO2)c1cc2c(s1)CSC2	i	?	i	i	i	i
Cc1ccc(-c2nc3[nH]c(=O)cc(NC(=O)C(C)C)n3n2)cc1	?	nt	i	27µM	i	i
Cc1cccc(-c2nc(CN3CCCC(C(=O)NCc4ccc(Cl)cc4)C3)c(C)o2)c1 (stereo not given)	i	?	i	nt	i	nt
CCOc1cc(/C=C(/C#N)C(=O)Nc2ccc(OC)cc2)ccc1OCc1ccc(C(=O)O)cc1	i	nt	nt	27µM	nt	i
CCOc1ccc(C(=O)Nc2ccc(N3CCCC3)cc2)cc1	i	8.9µM	?	i	i	?
O=C(NCCc1ccccc1)c1ccccc1C(F)(F)F	nt	nt	nt	i	nt	nt
CCOC(=O)N[C@H](Cc1c[nH]c2ccccc12)C(=O)Nc1cccc(Cl)c1	i	i	?	nt	i	nt
O=C(NCCc1c[nH]c2ccccc12)c1cc2sccc2n1Cc1ccccc1	i	i	8.9µM[quencher]	i	i	i
O=C(c1ccccc1)N1N=C(c2ccccc2)CC1(O)C(F)(F)F (stereo not given)	i	nt	nt	i	nt	i
CCOc1ccc(C(=O)Nc2ccc3c(c2)CCCN3S(=O)(=O)c2ccc(C)cc2)cc1	i	i	i	nt	i	nt
O=C(O)CCc1ccc(-c2ccccc2)n1-c1cccc(Br)c1	?	i	i	nt	i	nt
Cc1nc(Nc2ccccc2)sc1C	i	i	i	i	i	?
CCOC(=O)CCCc1c[nH]c2ccccc12	i	i	i	i	i	i
CCN(CC)S(=O)(=O)c1ccc(NC(=O)Nc2cccc(C(F)(F)F)c2)cc1	i	i	?	i	7.9µM	?
CSc1cccc(NC(=O)COc2ccccc2)c1	i	i	i	2.99µM	i	i
Cc1ccc(-c2nc3ncccn3c2Nc2ccccc2C)o1	i	i	i	i	i	40µM
O=C1NC(=S)N/C1=C/c1cccc([N+](=O)[O-])c1O	i	4.47µM	?	i	i	i
COc1ccc(Cc2nnc(NC(=O)Nc3ccc(F)cc3)s2)cc1OC	?	nt	nt	19µM	nt	i
O=C(O)c1cc(-c2ccc(/C=C3/SC(=S)N(Cc4ccccc4)C3=O)o2)ccc1Cl	i	10µM	i	i	i	50µM
NC1=NC(=O)/C(=C/c2cc(Br)c(O)c(Br)c2)S1	i	nt	nt	i	nt	i
O=C(OCc1ccccc1)N1CCC2CC1c1cc(-c3cc4ccccc4o3)ccc12 (stereo not given)	nt	nt	nt	i	nt	nt
O=C(c1cccc(Oc2c(Cl)cccc2[N+](=O)[O-])c1)N1CCOCC1	i	nt	nt	i	nt	i
SMILES	VDR inh	Tau fibril ThT	Tau fluor cs	PLK1 PBD block	Tau fibril FP	Sfp PPTase inh
CCS(=O)(=O)N1CCN(c2ccc(C(=O)NC34CC5CC(CC(C5)C3)C4)cc2[N+](=O)[O-])CC1	i	?	i	i	i	i
CCCOc1ccc(-c2cccc(NS(=O)(=O)c3ccc(CC)cc3)c2)nn1	i	i	?	nt	i	nt
N#Cc1cn(-c2cccc(C(F)(F)F)c2)c(=O)[nH]c1=O	i	nt	nt	i	nt	i
COc1ccc(N2CC(NC(=O)c3ccc(S(=O)(=O)N4CCOCC4)cc3)CC2=O)cc1OC (stereo not given)	i	i	i	nt	i	nt
O=C(O)C/C(=C\c1cccc(NC(=O)c2ccccc2Cl)c1)c1nc2ccccc2s1	i	?	i	27µM	i	i
O=C(O)CNC(=O)CCCn1nnc2ccccc2c1=O	i	i	i	i	i	i
Clc1ccccc1CNc1nc2ccccc2c2nc(-c3cccnc3)nn12	i	i	i	nt	?	nt
NS(=O)(=O)c1ccc(N2C(=O)CCCC2=O)cc1	nt	nt	nt	i	nt	nt
CCOC(=O)c1c(S(=O)(=O)N2CCC(C(=O)Nc3cccc(C)n3)CC2)c(C)n(C)c1C	i	i	i	nt	i	nt
COC1C(O)C(CO)OC1n1cnc2c(NC3CCCCC3)ncnc21 (stereo not given)	i	nt	nt	nt	nt	i
S=c1[nH]c2ccccc2n1CCOc1ccccc1	?	nt	nt	19µM	nt	89µM
O=C(c1ccc(=O)[nH]n1)N1CCN(S(=O)(=O)c2ccc(C(F)(F)F)cc2)CC1	i	nt	nt	i	nt	nt
CCc1ccccc1NC(=O)CN(C)Cc1c(O)ccc2ccccc12	?	nt	nt	12µM	nt	i
COc1cccc(CNC(=O)CCc2nnc3n(C)c(=O)c4sccc4n23)c1	i	i	i	nt	i	nt
Cc1ccc(-c2nnc(-c3cccc(Br)c3)o2)cc1	?	?	i	26.7µM	i	i
Cc1ccc(CNS(=O)(=O)c2c(C)[nH]c(C)c2C(=O)N2CCCC2)cc1	i	nt	nt	i	nt	i
CN(C)c1ccc(N2C(=O)CC(c3ccccc3)CC2=O)cc1	i	i	i	i	i	i
Cc1ccc2c(-c3csc(N)n3)c[nH]c2c1	nt	nt	nt	nt	nt	i
CC(C)(C)c1ccc(-c2nnc3sc(-c4ccccn4)nn23)cc1	?	?	i	21µM	?	45µM
COc1cc2c(cc1OC)C1N(CC2)C(=O)CCC12C(=O)CCCC2=O (stereo not given)	71µM	i	i	nt	i	?
COc1cc(/C=C(/C#N)C(=O)Nc2ccccc2)ccc1OCc1ccc(C(=O)O)cc1	i	?	i	?	i	i
COc1cc(-c2nc3cccc(C)n3c2Nc2ccc3c(c2)OCCO3)ccc1O	i	?	18µM[quencher]	nt	i	nt
CC(NC(=O)C(=O)Nc1c2c(nn1-c1ccccc1)CSC2)c1ccccc1 (stereo not given)	i	i	i	nt	i	nt
COC(=O)CN1C(=O)N/C(=C/c2ccc(C)o2)C1=O	i	?	i	i	?	22µM
CCOc1ccc(NC(=O)c2ccc(-c3cccc(Cl)c3C)o2)cc1	i	?	?	nt	i	nt
SMILES	VDR inh	Tau fibril ThT	Tau fluor cs	PLK1 PBD block	Tau fibril FP	Sfp PPTase inh
COC(=O)C1(C)C=CC2(CCCCC2)N1C(=O)c1ccccc1 (stereo not given)	nt	i	i	nt	i	i
Fc1ccc(CNc2ncnc3onc(-c4ccc(F)cc4)c23)cc1	i	i	i	nt	i	nt
Nc1nc(C(=O)N2CCOCC2)nn1S(=O)(=O)c1ccc(Cl)cc1	?	i	i	27µM	i	i
CC(C)CN(C(=O)CSc1nnc(-c2ccco2)o1)c1c(N)n(Cc2ccccc2)c(=O)[nH]c1=O	i	i	i	?	i	79µM
CCOc1ccc(NC(=O)Cn2nnc(C(=O)NCCc3ccccc3)c2N)cc1	i	i	i	nt	i	nt
CCOC(=O)COc1ccc2c(C)cc(=O)oc2c1C(=O)c1ccccc1	i	i	i	21.2µM	i	i
Cn1cnc(C(=O)N2CCc3ccccc3C2)c1C(=O)N1CCc2ccccc2C1	i	nt	nt	21µM	nt	nt
CS(=O)(=O)c1ncc(Cl)c(C(=O)Nc2ccc(N3CCOCC3)cc2)n1	i	3.2µM	?	?	?	i
COC(=O)c1cc(-c2ccccc2)sc1N	?	?	?	21.2µM	i	39.8µM
